Source: PubChem (several laboratories)
Sampled rows, rich in hits. Any-hit rate of the full collection: about 3.3%.
Calb FLC: C. albicans growth modulation with fluconazole; C. albicans CaCi-2 (fluconazole-resistant clinical isolate) + fluconazole, Alamar Blue growth, 48 h; growth inhibition, % (concentration not given with the values); actives 0.57% (n = 300,000); AID 1979;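 active = growth inhibition above about 58% in most replicates, limit read from the data, passing the limit was not always enough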;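 also: all wells also contain fluconazole at 8 µg/ml as a sub-toxic cotreatment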
H9c2 protect: modulators protecting cardiomyocytes from myocardial damage | H9c2 cardiomyocytes, H2O2 injury protection, ATPLite, 2 h | protection from H2O2 cell death, % at 20 µM | actives 0.63% (n = 360,000) | AID 588492;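 active = compounds giving at least 50% protection of heart cells from peroxide-induced death in the single-dose screen, raw or plate-pattern-corrected value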
Efflux pump inh: blocks antifungal efflux pumps in multiplex yeast assay | AID 485275 | actives 0.44% (n = 330,000) | S. cerevisiae Candida pump triplex, Nile Red efflux | inhibition, % at 10 µM;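 active = plate passing quality check with inhibition over a set limit, or well fluorescence over plate mean plus 4 SD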;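 also: Nile Red retained in pooled yeast measured as flow cytometry median fluorescence; higher means more Nile Red kept so more efflux inhibition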
Cl transport mod: modulators of human KCC2 chloride dependent transport; actives 2.2% (n = 190,000); B-score of Tl+ flux slope (higher = more flux/activation; lower = inhibition) at 10 µM; KCC2 cells, thallium flux FluoZin-2 fluorescence; AID 1456; Q9H2X9;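 active = thallium flux slope and its plate-corrected score both differing from the plate sample mean at a set confidence after two filtering rounds, in either direction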;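 also: slope of fluorescence scaled to starting intensity during 10 to 20 s after thallium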
PHOSPHO1 block: inhibitors of human PHOSPHO1 phosphatase | actives 1.1% (n = 290,000) | inhibition, % at 13.3 µM | recombinant PHOSPHO1, absorbance phosphatase assay | Q8TCT1; in the data active = inhibition above about 60%
Target sequence (Q8TCT1 whole entry, looked up): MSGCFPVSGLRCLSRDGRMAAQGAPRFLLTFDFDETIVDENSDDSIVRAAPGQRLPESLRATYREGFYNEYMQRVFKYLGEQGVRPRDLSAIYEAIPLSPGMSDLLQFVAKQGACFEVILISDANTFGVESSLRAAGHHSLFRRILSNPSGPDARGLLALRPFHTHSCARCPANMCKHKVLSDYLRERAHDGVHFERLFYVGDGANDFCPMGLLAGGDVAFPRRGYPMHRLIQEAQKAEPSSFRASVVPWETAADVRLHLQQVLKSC
Large screens that a line does not name were inactive.

COc1cccc(C(O)c2nc(-c3cccc(C#N)c3)cs2)c1 (configuration not stated)	none (no result: Calb FLC, Efflux pump inh, Cl transport mod, PHOSPHO1 block)
COc1cccc(/C=N/NC(=O)CNC(=O)c2ccncc2)c1O	H9c2 protect 60 (no result: Cl transport mod)
O=C(COC(=O)C1(c2ccccc2)CC1)NNC(=O)c1ccccc1	none (no result: Cl transport mod, PHOSPHO1 block)
COC(=O)c1ccc(=O)n(Cc2ccco2)c1	none
Cc1cc(C2(c3ccc(O)c(C)c3)C(=O)N(C)c3ccc(Br)cc32)ccc1O	none (no result: Cl transport mod, PHOSPHO1 block)
CCNC(=O)NCc1c(C)c(C)n(Cc2ccccc2)c1-n1cccc1	none
NS(=O)(=O)c1ccc(NC(=O)COC(=O)CSc2n[nH]c(-c3ccccc3)n2)cc1	PHOSPHO1 block 71.4
O=S(=O)(Nc1ccc2c(c1)OCO2)c1ccc(F)c(F)c1	none (no result: Calb FLC, Cl transport mod, PHOSPHO1 block)
Cc1cccn2c(=O)c3cc(C#N)c(=NC(=O)c4ccncc4)n(CCCOC(C)C)c3nc12	PHOSPHO1 block 96.2 (no result: Cl transport mod)
Cc1cc(C)c(OCC(=O)N(Cc2ccc(N(C)C)cc2)C2CCS(=O)(=O)C2)c(C)c1 (configuration not stated)	none
CCOC(=O)N1CCN(C(=O)NC23CC4CC(CC(C4)C2)C3)CC1	Cl transport mod -3.4
COc1ccc(SCCN2CC[C@@H](C(C)(C)C)CCC2=O)cc1	none (no result: Calb FLC, Cl transport mod, PHOSPHO1 block)
Cc1noc(C)c1S(=O)(=O)N(C)C[C@H]1Oc2ccc(NS(=O)(=O)c3ccccc3)cc2C(=O)N([C@H](C)CO)C[C@@H]1C	none (no result: Calb FLC, Cl transport mod, PHOSPHO1 block)
Cc1cscc1-c1cc2nc(NCCCN(C)C)n(C)c(=O)c2s1	none (no result: Calb FLC, Efflux pump inh, Cl transport mod, PHOSPHO1 block)
CCn1c(=O)cc(SCC(=O)N2CCN(c3ccccc3OC)CC2)c2ccccc21	PHOSPHO1 block 62.6
O=C(N/N=C/c1cc2c3c(c1O)CCCN3CCC2)c1ccccc1O	Calb FLC 108.1 (no result: Efflux pump inh)
C/C(=N\NS(=O)(=O)c1ccc(C)c([N+](=O)[O-])c1)c1cc2ccccc2o1	PHOSPHO1 block 79
O=S1(=O)CC(O)C(NCCO)C1 (configuration not stated)	PHOSPHO1 block 64.7
Cc1ccccc1OCC(=O)Nc1ccc(NC(=O)c2ccco2)cc1	PHOSPHO1 block 67.3
Cc1ccc(OCC(=O)NCCc2nc3ccccc3[nH]2)c(C)c1	PHOSPHO1 block 61.2
CCOC(=O)C1=C(N)OC2=C(C(=O)CCC2)C1c1ccc(C)s1 (configuration not stated)	none
CC(C)c1ccc2c(c1)CC[C@H]1[C@](C)(CN)CCC[C@]21C	none (no result: Calb FLC, Efflux pump inh, Cl transport mod, PHOSPHO1 block)
C=CCOC(=O)C1=C(C)NC(SCC(=O)NC(=O)OCC)=C(C#N)C1c1cccnc1 (configuration not stated)	Calb FLC 99.4, PHOSPHO1 block 77.5
COc1ccc(C(=O)c2c(C(F)(F)F)oc3c2C(=O)c2ccccc2C3=O)cc1OC	PHOSPHO1 block 82 (no result: Cl transport mod)
C=CC(=O)N1CCCC(Nc2nc(Nc3ccc(N(C)C(=O)CC)cc3C)nc3nc[nH]c23)C1 (configuration not stated)	none (no result: Calb FLC, Cl transport mod, PHOSPHO1 block)
CCNS(=O)(=O)c1ccc(NC(=O)c2cccnc2)cc1	Calb FLC 100
COc1ccc(S(=O)(=O)n2nc(-c3cc(OC)c(OC)c(OC)c3)cc2N)cc1OC	none (no result: Calb FLC)
CC(=O)Nc1cccc(/C(C)=N/NC(=O)c2cccs2)c1	H9c2 protect 59.1
O=c1c2ccccc2[nH]c(=S)n1CCN1CCN(Cc2ccccc2)CC1	Cl transport mod 15
CCOC(=O)c1nn(-c2cccc(Cl)c2)c2nc(Nc3ccccc3)cc(=O)n12	none
O=C(COc1ccccc1)Nc1nc(-c2ccncc2)cs1	none (no result: Cl transport mod)
CC(C)C(=O)N1CCN(c2ccc(NC(=O)COc3ccccc3[N+](=O)[O-])cc2)CC1	H9c2 protect 72.0
Cc1[nH]c2ccccc2c1C(=O)CSc1ccccc1	none
Cc1[nH]c2ccccc2c1Cc1nnc(SCC(N)=O)o1	none
O=S(=O)(c1ccc(Cl)c(NC(=S)Nc2cccc(O)c2)c1)N1CCOCC1	none
CCCCNC(=S)NC(=O)c1ccccc1Br	Cl transport mod 34.7
O=C(CSc1nnc(Cc2cccs2)n1CCc1ccccc1)N1CCCc2ccccc21	H9c2 protect 66.7, PHOSPHO1 block 66.4
O=[N+]([O-])c1cccnc1N1CCCCC1	none (no result: Cl transport mod)
CCOC(=O)c1sc(NC(=O)CSc2nc(C)cc(-c3ccccc3)n2)c(C#N)c1C	PHOSPHO1 block 88 (no result: Cl transport mod)
Clc1ccc(N2CCN(/N=C/c3cccnc3)CC2)cc1	none (no result: Cl transport mod)
Cc1nc(SCC(=O)N2CCOCC2)c2c(C)c(C)sc2n1	none (no result: Cl transport mod)
Cc1ccc(C(=O)N/N=C(/CC(=O)c2cccs2)C(F)(F)F)cc1	Cl transport mod 63.5
CCCNC(=O)C1(C)CCCN(Cc2c(F)cccc2F)C1 (configuration not stated)	none (no result: Calb FLC, Efflux pump inh, Cl transport mod, PHOSPHO1 block)
